Screening results: PubChem BioAssay, The Scripps Research Institute Molecular Screening Center
Shown are actives, neighbours in structure and some others; about 2.9% of the full set was active somewhere.
rCAG binder: molecules binding r(CAG) RNA repeats | r(CAG) RNA repeat, TO-PRO-1 dye displacement fluorescence | inhibition, % at 3 µM | 370,000 tested, 1.3% active | AID 651821;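 active means inhibition above the plate cutoff, the mean of all test compounds on that plate plus 3 SD, cut at about 35% in these data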;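 further: higher means more dye released from RNA so lower well fluorescence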
PAFAH1B3 FP inh: inhibitors of human PAFAH1B3 | Q15102 | recombinant PAFAH1B3, FP-rhodamine probe, fluorescence polarization | inhibition, % at 3.39 µM | 340,000 tested, 0.28% active;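 active means inhibition above the screen-wide average of all tested compounds plus 3 SD, cut at about 25% in these data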
Target sequence (Q15102 whole entry, looked up): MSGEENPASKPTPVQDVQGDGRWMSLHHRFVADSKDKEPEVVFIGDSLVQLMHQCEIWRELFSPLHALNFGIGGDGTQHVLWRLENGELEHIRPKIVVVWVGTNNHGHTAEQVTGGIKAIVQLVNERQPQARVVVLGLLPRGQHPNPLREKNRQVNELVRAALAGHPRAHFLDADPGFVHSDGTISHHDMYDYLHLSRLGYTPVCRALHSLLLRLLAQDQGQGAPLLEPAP
PAFAH2 FP inh: PAFAH2 (human) inhibition; Q99487; recombinant PAFAH2, FP-rhodamine activity probe, fluorescence polarization; inhibition, % at 3.39 µM; 340,000 tested, 0.99% active; AID 492956;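 active means inhibition above the mean over all tested compounds plus 3 SD, cut at about 30% in these data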;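 further: inhibitors block probe labeling of enzyme so polarization drops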
ZTA counter: ZTA (EBV) inhibition in EBNA-1 counter-screen | P03206 | ZTA-DNA binding, fluorescence polarization | inhibition, % at 11 µM | 320,000 tested, 0.15% active | AID 2234; in the data active means inhibition above about 33%
PAFAH1B2 FP inh: PAFAH1B2 (human) inhibition | recombinant PAFAH1B2, FP-rhodamine activity probe, fluorescence polarization | inhibition, % at 3.39 µM | 340,000 tested, 1.2% active | AID 492953;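 active means inhibition above the mean of all tested compounds plus 3 SD, cut at about 24% in these data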
Target sequence (P68402 whole entry, looked up): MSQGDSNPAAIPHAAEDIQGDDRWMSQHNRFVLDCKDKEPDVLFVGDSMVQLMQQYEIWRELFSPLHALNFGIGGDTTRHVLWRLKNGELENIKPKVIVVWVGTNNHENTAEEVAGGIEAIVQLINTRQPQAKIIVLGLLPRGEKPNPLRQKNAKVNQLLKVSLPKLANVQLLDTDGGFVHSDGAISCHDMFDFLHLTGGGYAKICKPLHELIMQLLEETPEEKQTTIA
EBNA-1 inh: blocks EBNA-1 binding to DNA; inhibition, % at 14.8 µM; 300,000 tested, 0.34% active; AID 1950; EBNA-1 DNA binding, fluorescence polarization; in the data active means inhibition above about 28%
rCAG binder conf: r(CAG) RNA repeat binding, confirmation; TO-PRO-1 dye displacement fluorescence; shares compounds with rCAG binder; 4,300 tested, 70% active; inhibition, % at 3 µM; AID 652065;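 active means inhibition above a per-plate cutoff, the mean inhibition of sample wells plus 3 SD, cut at about 35% in these data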;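 further: loss of TO-PRO-1 fluorescence as compound displaces dye from 1x1 AA loop RNA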
dCAG dye counter: DNA CAG dye complex inhibition counter-screen; inhibition, % at 3 µM; shares compounds with rCAG binder; AID 652068; d(CAG) DNA oligo TO-PRO-1 dye displacement, fluorescence; 4,300 tested, 94% active;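 active means inhibition above its plate's cutoff, the mean test-well inhibition plus 3 SD, cut at about 4.8% in these data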;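 further: hits displace the dye from DNA and so lower well fluorescence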
DNA CAG DR: DNA CAG dye complex inhibition, dose response counter-screen; AID 686960; shares compounds with rCAG binder; IC50, µM; 250 tested, 20% active; DNA CAG/GTC duplex TO-PRO-1 dye displacement fluorescence; in the data active means IC50 below about 10 µM
Numbers stand for hits; 0 = inactive; - = no result given; ! = not confirmed by another sample.

SMILES	rCAG binder	PAFAH1B3 FP inh	PAFAH2 FP inh	ZTA counter	PAFAH1B2 FP inh	EBNA-1 inh	rCAG binder conf	dCAG dye counter	others
CC(O)CC(=O)OC[C@]12CC[C@H]3[C@@](C)(CC[C@H]4C(C)(C)CCC[C@]34C)[C@@H]1CC(C1=CC(=O)OC1O)O2 (stereo partly drawn)	0	-	-	-	-	-	-	-
COc1cc(-c2cc(-c3ccccc3)nc(SCC(=O)O)c2C#N)cc(OC)c1OC	41	0	0	0	0	0	50	17
CCn1c(SCC(=O)Nc2ccccc2-c2ccccc2)nnc1-c1cnccn1	0	-	-	-	-	-	-	-
CC1=NN(C(N)=S)C(=O)C1N=Nc1c(Br)cc(Br)cc1Br (stereo not drawn)	46	0	0	0	0	0	43	13	DNA CAG DR=0
O=C(CSc1nc2ccc(Cl)cc2[nH]1)c1c[nH]c2ccccc12	0	0	0	0	0	0	-	-
COc1cccc(-c2cc(C(=O)Nc3cnn(Cc4ccccc4C)c3)no2)c1	0	0	0	0	0	0	-	-
O=C1N=c2ccc(Br)cc2=C1c1sc(=S)n(NS(=O)(=O)c2ccccc2)c1O	81	0	0	0	0	0	80	50
C=C1[C@@H](C)CN[C@@H]1CCO	0	-	-	-	-	-	-	-
COc1cc(/C=C2/S/C(=N/S(=O)(=O)Cc3ccccc3)NC2=O)c([N+](=O)[O-])cc1OC	72.7	0	0	0	0	0	67.0	28.7
O=C1C(Cl)=C(NCc2ccco2)C(=O)c2ccccc21	0	0	0	-	0	-	-	-
Cc1cc(C(=O)Nc2sc3c(c2C#N)CCCCC3)cs1	-	0	0	0	0	0	-	-
Cc1c(CCCC(=O)O)sc(N)c1C(=O)c1cccc(C(F)(F)F)c1	46.8	0	0	0	0	0	0	5.0
COC(=O)C1=C(C)N(Cc2ccccc2)C(=S)NC1c1cccc(Br)c1 (stereo not drawn)	0	-	-	-	-	-	-	-
CCC1CCC(C(=O)NNC(=O)c2cc(-c3ccco3)[nH]n2)CC1 (stereo not drawn)	46	0	0	0	0	0	0	0
CCCCCCCCN1C(=O)[C@@H](CC(=O)NCC23CC4CC(CC(C4)C2)C3)C[C@@]2(C(=O)OC)C1=C[C@H](C(C)C)O[C@@H]2C1CC1	0	-	-	-	-	-	-	-
COc1ccc([N+](=O)[O-])cc1NC(=O)CSCc1ccc(Br)cc1	0	0	0	0	0	0	-	-
CC(=O)N1CCCN(S(=O)(=O)c2ccc3c(c2)n(C)c(=O)c(=O)n3C)CC1	0	-	-	-	-	-	-	-
CCOC(=O)c1sc(NS(=O)(=O)c2cc(C)ccc2C)nc1C	44	0	0	0	0	0	0	7.7
CCS(=O)(=O)Nc1ccc2c(c1)C(=O)N(C)[C@@H]1CC[C@H](CC(=O)NCCOC)O[C@H]1CO2	0	-	-	-	-	-	-	-
O=C(CC1C(=O)NCCN1Cc1cccc(F)c1)NCCCOc1cccnc1 (stereo not drawn)	0	0	0	0	0	0	-	-
CC(=O)NS(=O)(=O)c1ccc(N=c2ssc3c2-c2cc(C)c(C)cc2NC3(C)C)cc1	75	0	0	0	0	0	59	25
CN(Cc1ccccc1)C(=O)OCc1cn(Cc2ccc(F)cc2F)nn1	0	-	-	-	-	-	-	-
O=C(CC(CC(=O)c1ccc(Cl)cc1)c1ccccc1C(=O)O)c1ccc(Cl)cc1	42	0	0	0	0	0	54	13
CCCc1nn2c(N)c(/C=C3\C=Nc4ccccc43)c(=O)nc2s1	51!	0	0	0	0	0	49	14
COc1ccc(O)c(C(=O)c2cc(SCC(=O)O)c3nc4sc5c(c4c(=O)n3c2)CCCC5)c1	42	0	0	0	0	0	89	63
SMILES	rCAG binder	PAFAH1B3 FP inh	PAFAH2 FP inh	ZTA counter	PAFAH1B2 FP inh	EBNA-1 inh	rCAG binder conf	dCAG dye counter	others
Cc1ccc(S(=O)(=O)/N=C2/NC(=O)/C(=C/c3ccc(Br)o3)S2)cc1	93	0	0	0	0	0	83	54
O=C(/C(=N/N=C/c1ccc(O)c(O)c1)c1ccccc1)c1ccccc1	37	0	0	0	0	0	51	27
COC(=O)[C@]12C[C@H](CC(=O)N3CCN(C(=O)c4ccco4)CC3)C(=O)N(Cc3cccc4ccccc34)C1=C[C@H](C(C)(C)C)O[C@@H]2C	0	-	-	-	-	-	-	-
O=C1C=CC(=O)c2c(O)c(CO)c(CO)c(O)c21	83	50	68	-	25	-	86	68
S=c1[nH]nc(COc2ccccc2)n1/N=C/c1ccc(Br)s1	44	0	0	0	0	0	0	8.1
Cc1ccc(-c2nnn(CC(=O)Nc3ccc(S(=O)(=O)N4CCC(C)CC4)cc3)n2)cc1	0	0	0	0	0	0	-	-
Cc1ccc(S(=O)(=O)Nc2nc3ccccc3nc2N2CCN(c3ccccc3F)CC2)cc1	53.7	0	0	0	0	0	67.7	27.9
O=C(NC1CCCC1)C(c1ccncc1)N(CC1CCCO1)C(=O)Cn1nnc(-c2cccs2)n1 (stereo not drawn)	0	0	0	0	0	0	-	-
CSc1ccc(/C=C(\C(=O)O)c2ccc(S(=O)(=O)N3CCCC3)s2)cc1	39	0	0	0	0	-	0	10
S=c1[nH]nc(-c2ccco2)n1/N=C/c1ccc(Cl)cc1Cl	35	0	0	0	0	0	64	19
O=C(O)/C(=C\c1cccc(O)c1)c1ccc(S(=O)(=O)N2CCCC2)s1	0	0	0	0	0	-	-	-
O=C(Nc1cccc(C(F)(F)F)c1)c1cccc(NS(=O)(=O)c2ccc(Br)c(C(=O)O)c2)c1	0	0	0	0	0	0	-	-
CCOc1ccccc1C(=O)NCC(=O)OCc1csc(CC(=O)Nc2ccc(C)cc2)n1	0	0	0	0	0	-	-	-
COc1ccc(C(=O)C[C@@H]2OC3CCCCC3N2S(=O)(=O)c2ccc(C)cc2)cc1OC (stereo partly drawn)	0	-	-	-	-	-	-	-
